Sensor-assay potency score (higher = more potent) data for 40 sequences are collected here from the OligoGym collection.
Note: reference of the scale not given here.

The first assay deals with CENPE. Put plainly: pooled miR-30 sensor sort-seq; sequence = guide strand. Conditions: shRNA.
TTTGCTTGTATGTAGTTGCAAG: the sensor-assay potency score (higher = more potent) was -0.96.

In the case of TTGTCTTGTATCTCTTTCCTCA, the sensor-assay potency score (higher = more potent) came to 0.236.

In the case of TTTATCAACAGTTTCTTTGTGT, the sensor-assay potency score (higher = more potent) amounted to 1.24.

The sequence TTTTGATTTATCTAAATCCTTT displayed a sensor-assay potency score (higher = more potent) of -0.683.

For TTCTTGAGTATCTATATTCATG, the sensor-assay potency score (higher = more potent) was -0.957.

Turning to TTGACATCTTTTTTTAACGTAA, the sensor-assay potency score (higher = more potent) is -0.388.

On to TTACTTGGTGGTTCTGTCGGTC, for which the sensor-assay potency score (higher = more potent) amounted to 0.00856.

As for TTGAGTGTCTCCTCTACTCTTC, the sensor-assay potency score (higher = more potent) was -0.033.

The sequence TTAGTTGCATCTCTTGATCTTT came in with a sensor-assay potency score (higher = more potent) of 0.409.

The target in the next assay is CENPO. The description is as above. The conditions noted are these: shRNA.
TTATACAGCAATCTAGCACAGA returned a sensor-assay potency score (higher = more potent) of -0.484.

In the case of TTGATCTCCACTGTTTGGTTGG, the sensor-assay potency score (higher = more potent) is 0.162.

TTGCTCATTGATCTCCACTGTT yielded a sensor-assay potency score (higher = more potent) of -0.258.

Consider TTTCTGTATGACAAGGTCCACA, for which the sensor-assay potency score (higher = more potent) is -1.24.

For the sequence TTTAGGTTTAGAAACCTCCTCA, the sensor-assay potency score (higher = more potent) amounted to 0.397.

Take TAGGTTTAGAAACCTCCTCAGC: the sensor-assay potency score (higher = more potent) was -1.26.

TTATTTTTTGAAACTGAAGGAA registered a sensor-assay potency score (higher = more potent) of -0.369.

Sequence TAAGCATTCAGGTACTCGCAGA registered a sensor-assay potency score (higher = more potent) of -0.982.

The sequence TATTTTTTGAAACTGAAGGAAG displayed a sensor-assay potency score (higher = more potent) of -1.18.

As for TTTTGCAGCTATCTCTTCCAGG, the sensor-assay potency score (higher = more potent) was 0.117.

For TATTTCTCTGATGTGCTCCCAG, the sensor-assay potency score (higher = more potent) is -0.111.

In turn, TTGAAACTGAAGGAAGTCCCGA displayed a sensor-assay potency score (higher = more potent) of 0.077.

A further assay has as its target CEP110. The description is as above. The conditions noted are these: shRNA.
As for TAACAGATTATTGTCATCCTGC, the sensor-assay potency score (higher = more potent) was 0.569.

As to TTCTTTTTCTCTAACTCTCGGA, the sensor-assay potency score (higher = more potent) is -0.414.

With TTGTAGTCTACCACTCAACTGC, the sensor-assay potency score (higher = more potent) was 0.0361.

The sequence TTCATCTGCAATCTCAACTTGC showed a sensor-assay potency score (higher = more potent) of 0.351.

In turn, TTTATGGTCTTGATAGTCCAAA came in with a sensor-assay potency score (higher = more potent) of -1.01.

In turn, TAGTTGTATAGCTTCTTCCAGT returned a sensor-assay potency score (higher = more potent) of -0.43.

TAGTCTACCACTCAACTGCTTG registered a sensor-assay potency score (higher = more potent) of -1.16.

Regarding TTTCTTTCTGTCAAGAACTGGT, the sensor-assay potency score (higher = more potent) is -0.248.

As to TAAACCAAAAACTTGCTCCTGA, the sensor-assay potency score (higher = more potent) amounted to 0.902.

For the sequence TTTCTCAATTTCTAGGACCTGT, the sensor-assay potency score (higher = more potent) is -0.0728.

As to TTATGTTTAGACATCTGCCTTA, the sensor-assay potency score (higher = more potent) is 0.679.

The sequence TTGCATTGCTGAAATGTCGTTA returned a sensor-assay potency score (higher = more potent) of 0.524.

For another assay, the target named is CEP55. The assay is described as above. The conditions noted are these: shRNA.
For the sequence TTTATTGATGAGTTGAAGCAGT, the sensor-assay potency score (higher = more potent) was -0.0395.

The sequence TCTTTGTGAATACAACAGCTGA registered a sensor-assay potency score (higher = more potent) of -0.875.

The sequence TAAATTGTGAACTTCTTTTTGG showed a sensor-assay potency score (higher = more potent) of -0.104.

The sequence TTAACAATTTTAGCTAAGCAGA gave a sensor-assay potency score (higher = more potent) of -1.37.

Sequence TTTATGCCTATCATCTTCCAGA returned a sensor-assay potency score (higher = more potent) of -0.706.

For TAGTAGTCTCAGTAGACGCTGC, the sensor-assay potency score (higher = more potent) is -0.26.

As for TTCTTCTTGCTGCTTTAGCAGA, the sensor-assay potency score (higher = more potent) is -1.21.
